PubChem BioAssay (NCATS)
Inconclusive results are not listed. Activity calls are given as the source filed them. The call rests on the fitted dose curve.

What follows are molecules tested against Atrial natriuretic peptide receptor 1 (Homo sapiens) (UniProt P16066) (assay: Natriuretic polypeptide receptor (hNpr1) antagonism - Pilot CMLD screen (AID 1347052;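 further: HEK293 cells with hNpr1 stimulated by hNppA peptide at 0.1 nM; cGMP level read as GloSensor luciferase luminescence after agonist stimulation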)). Details: HEK293 hNpr1 GloSensor cGMP luminescence, ANP-stimulated; series mostly up to 9.22 µM; activity change, negative = inhibition: at the top concentration.
Chain of Atrial natriuretic peptide receptor 1 (Homo sapiens) (P16066 whole entry, looked up): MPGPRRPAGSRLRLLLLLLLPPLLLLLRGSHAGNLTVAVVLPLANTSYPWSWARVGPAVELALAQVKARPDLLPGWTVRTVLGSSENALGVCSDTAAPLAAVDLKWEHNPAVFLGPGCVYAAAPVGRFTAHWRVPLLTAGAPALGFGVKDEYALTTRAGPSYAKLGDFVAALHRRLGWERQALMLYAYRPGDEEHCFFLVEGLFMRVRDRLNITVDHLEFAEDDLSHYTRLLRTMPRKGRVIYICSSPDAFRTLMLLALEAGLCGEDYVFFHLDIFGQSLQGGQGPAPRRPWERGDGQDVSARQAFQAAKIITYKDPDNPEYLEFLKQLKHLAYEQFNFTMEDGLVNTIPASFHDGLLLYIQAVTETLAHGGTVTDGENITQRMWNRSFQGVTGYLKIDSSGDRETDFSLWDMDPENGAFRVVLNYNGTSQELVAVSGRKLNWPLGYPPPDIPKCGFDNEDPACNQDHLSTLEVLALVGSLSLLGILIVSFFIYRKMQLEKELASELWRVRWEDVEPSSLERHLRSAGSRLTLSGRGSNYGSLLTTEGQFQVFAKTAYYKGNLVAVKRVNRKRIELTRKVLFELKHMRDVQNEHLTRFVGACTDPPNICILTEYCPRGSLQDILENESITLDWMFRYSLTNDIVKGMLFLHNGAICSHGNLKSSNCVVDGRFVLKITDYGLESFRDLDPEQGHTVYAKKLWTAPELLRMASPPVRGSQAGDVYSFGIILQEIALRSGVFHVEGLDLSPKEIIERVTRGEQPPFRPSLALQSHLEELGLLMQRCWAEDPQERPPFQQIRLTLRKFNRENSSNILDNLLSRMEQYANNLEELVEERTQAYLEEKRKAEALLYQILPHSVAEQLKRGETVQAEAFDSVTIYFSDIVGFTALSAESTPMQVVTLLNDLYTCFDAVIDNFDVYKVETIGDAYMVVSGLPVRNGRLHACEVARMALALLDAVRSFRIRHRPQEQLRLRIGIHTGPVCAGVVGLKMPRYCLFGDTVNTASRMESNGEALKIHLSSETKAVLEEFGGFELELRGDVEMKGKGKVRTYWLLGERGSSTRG
On the % scale 0 is the no-effect control and ±100 the full control effect.

Structure (SMILES)	activity change, negative = inhibition
CCCC[C@]12Cc3cc(OC)c(OC)cc3[C@H](O1)c1c(cc(-c3ccccc3)oc1=O)O2	0.453% (inactive)
COC(=O)C1=C(C)N(Cc2ccccc2)C(=NCC2CC2)NC1c1ccc(Br)cc1 (centres undefined)	-3.03% (inactive)
COC(=O)C1=C(C)N(Cc2ccccc2)C(=NCCCCO)NC1c1cccc(F)c1 (centres undefined)	-1.13% (inactive)
CC(C)(C)Nc1oc(-c2ccccc2)nc1C=Cc1ccccc1	-8.01% (inactive)
C=C(C)C(=O)C=CC=Cc1ccccc1	-19.8% (inactive)
CCN1C(=NCc2cccc(C(F)(F)F)c2)NC(c2cccs2)C(C(=O)OC)=C1C (centres undefined)	-2.58% (inactive)
COC(=O)C1=C(C)N(Cc2ccccc2)C(=NCC(C)C)NC1c1cccc(F)c1 (centres undefined)	-23.5% (inactive)
CC1(C)CC(=O)C2=C(C1)O[C@@]1(CCCCN3C(=O)c4ccccc4C3=O)Cc3ccccc3[C@H]2O1	-0.306% (inactive)
CCCCCCCc1cc2c(cn1)C(=O)C(C)(OC(C)=O)C(O)=C2Cl (centres undefined)	-1.11% (inactive)
C=CCN=C1NC(c2cccc(C(F)(F)F)c2)C(C(=O)OC)=C(C)N1Cc1ccccc1 (centres undefined)	-2.43% (inactive)
O=C1C2=C(C(=O)c3ccccc31)[C@H]1O[C@](c3ccsc3)(Cc3ccccc31)O2	1.07% (inactive)
CC12C=C(C=Cc3ccc(Br)cc3)C(C)(C1)[C@H](c1ccc(Br)cc1)CC2=O (some centres undefined)	1.2% (inactive)
CCCCCCCc1cc2ccc(F)cc2c2c(C(=O)OC)c(C(=O)OC)c(C(=O)OC)n12	-11% (inactive)
CCCNC(=O)OC[C@H]1O[C@H](CCON=C(C)CCN2CCCCc3nc(C)c(C)cc32)C=C[C@H]1Oc1ccc(OC)cc1	-0.178% (inactive)
